# Experimental data published in ChEMBL document CHEMBL1961873, “Compounds: GSK PKIS; Assays: Nanosyn kinase panel” (2012).
# Several values for one entry are separate records, joined by “and”; a condition that tells them apart may be missing. Equal entries are not always repeated.
# Experiments:
# [1] = molecular target: T1, Inhibitor of nuclear factor kappa-B kinase subunit epsilon (Homo sapiens) (UniProt Q14164); settings: at 1 µM;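 further: reported values are averaged percent inhibition figures against human IKKε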
# T1 sequence (whole entry): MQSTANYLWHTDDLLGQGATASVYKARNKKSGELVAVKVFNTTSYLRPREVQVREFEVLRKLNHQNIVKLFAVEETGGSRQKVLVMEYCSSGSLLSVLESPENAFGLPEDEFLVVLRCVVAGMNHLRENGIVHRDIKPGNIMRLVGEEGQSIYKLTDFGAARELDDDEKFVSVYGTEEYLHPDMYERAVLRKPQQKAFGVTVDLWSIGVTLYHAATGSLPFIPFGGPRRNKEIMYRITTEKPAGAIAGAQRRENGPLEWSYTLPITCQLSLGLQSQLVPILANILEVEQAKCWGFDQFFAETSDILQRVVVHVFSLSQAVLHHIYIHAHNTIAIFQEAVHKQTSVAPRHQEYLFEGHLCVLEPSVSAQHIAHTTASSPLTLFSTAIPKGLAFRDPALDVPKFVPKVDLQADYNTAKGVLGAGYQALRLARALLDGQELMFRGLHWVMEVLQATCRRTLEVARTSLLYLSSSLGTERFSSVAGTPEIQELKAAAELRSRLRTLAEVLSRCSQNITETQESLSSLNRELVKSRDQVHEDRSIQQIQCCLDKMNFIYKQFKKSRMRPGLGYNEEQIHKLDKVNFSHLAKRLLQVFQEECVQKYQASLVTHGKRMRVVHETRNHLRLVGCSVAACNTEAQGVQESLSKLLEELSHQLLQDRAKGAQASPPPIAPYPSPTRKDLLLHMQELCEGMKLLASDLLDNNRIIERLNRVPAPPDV
# [2] = molecular target: T2, Serine/threonine-protein kinase Nek1 (Homo sapiens) (UniProt Q96PY6); settings: at 0.1 µM
# T2 sequence (whole entry): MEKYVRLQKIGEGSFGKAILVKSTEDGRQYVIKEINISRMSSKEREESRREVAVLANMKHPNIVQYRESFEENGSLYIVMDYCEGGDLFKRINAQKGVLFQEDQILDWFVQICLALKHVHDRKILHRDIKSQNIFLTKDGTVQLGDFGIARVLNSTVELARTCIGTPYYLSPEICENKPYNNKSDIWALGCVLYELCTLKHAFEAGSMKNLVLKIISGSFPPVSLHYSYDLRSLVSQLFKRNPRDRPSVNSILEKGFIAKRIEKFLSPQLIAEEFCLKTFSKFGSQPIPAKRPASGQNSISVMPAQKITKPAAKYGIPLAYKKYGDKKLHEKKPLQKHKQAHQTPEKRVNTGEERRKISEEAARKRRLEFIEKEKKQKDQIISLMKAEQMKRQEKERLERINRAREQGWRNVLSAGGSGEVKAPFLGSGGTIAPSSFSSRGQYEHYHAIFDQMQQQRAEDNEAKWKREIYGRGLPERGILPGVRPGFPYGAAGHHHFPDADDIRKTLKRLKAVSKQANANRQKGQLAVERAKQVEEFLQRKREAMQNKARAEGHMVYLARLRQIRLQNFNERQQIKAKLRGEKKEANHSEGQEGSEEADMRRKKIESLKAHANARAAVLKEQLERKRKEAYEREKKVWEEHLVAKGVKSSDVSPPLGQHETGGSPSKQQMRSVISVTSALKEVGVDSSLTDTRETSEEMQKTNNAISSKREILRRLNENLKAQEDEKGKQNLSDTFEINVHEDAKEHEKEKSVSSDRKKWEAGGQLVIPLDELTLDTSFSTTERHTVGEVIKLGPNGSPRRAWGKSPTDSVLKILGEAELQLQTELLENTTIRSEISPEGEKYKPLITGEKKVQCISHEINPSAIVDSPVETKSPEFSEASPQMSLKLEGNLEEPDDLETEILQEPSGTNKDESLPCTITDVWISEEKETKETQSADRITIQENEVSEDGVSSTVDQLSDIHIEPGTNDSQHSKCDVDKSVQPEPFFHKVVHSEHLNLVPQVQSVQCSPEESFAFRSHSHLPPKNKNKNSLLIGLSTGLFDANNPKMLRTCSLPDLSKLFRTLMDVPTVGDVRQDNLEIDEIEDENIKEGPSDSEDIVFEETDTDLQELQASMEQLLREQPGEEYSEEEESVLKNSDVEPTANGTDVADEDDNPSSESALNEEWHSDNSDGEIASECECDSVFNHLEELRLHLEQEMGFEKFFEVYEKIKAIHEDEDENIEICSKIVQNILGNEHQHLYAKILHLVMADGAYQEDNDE
# [3] = molecular target: T2, Serine/threonine-protein kinase Nek1 (Homo sapiens); settings: at 1 µM
# [4] = molecular target: T3, Serine/threonine-protein kinase Nek2 (Homo sapiens) (UniProt P51955); settings: at 0.1 µM
# T3 sequence (whole entry): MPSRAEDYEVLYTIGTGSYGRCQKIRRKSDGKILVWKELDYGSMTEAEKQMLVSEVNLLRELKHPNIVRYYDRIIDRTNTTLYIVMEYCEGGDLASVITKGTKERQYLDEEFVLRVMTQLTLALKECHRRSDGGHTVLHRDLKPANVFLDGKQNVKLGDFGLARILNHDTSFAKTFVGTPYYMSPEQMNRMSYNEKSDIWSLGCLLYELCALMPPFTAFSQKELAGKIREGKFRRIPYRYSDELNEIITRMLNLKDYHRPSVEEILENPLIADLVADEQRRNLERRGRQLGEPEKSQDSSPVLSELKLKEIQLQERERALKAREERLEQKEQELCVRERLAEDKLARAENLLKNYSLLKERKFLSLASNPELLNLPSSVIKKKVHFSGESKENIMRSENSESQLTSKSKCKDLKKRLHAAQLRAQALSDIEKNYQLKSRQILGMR
# [5] = molecular target: T3, Serine/threonine-protein kinase Nek2 (Homo sapiens); settings: at 1 µM
# [6] = molecular target: Serine/threonine-protein kinase Nek6 (Homo sapiens) (UniProt Q9HC98); settings: at 0.1 µM
# Serine/threonine-protein kinase Nek6 (Homo sapiens), sequence (Q9HC98 whole entry): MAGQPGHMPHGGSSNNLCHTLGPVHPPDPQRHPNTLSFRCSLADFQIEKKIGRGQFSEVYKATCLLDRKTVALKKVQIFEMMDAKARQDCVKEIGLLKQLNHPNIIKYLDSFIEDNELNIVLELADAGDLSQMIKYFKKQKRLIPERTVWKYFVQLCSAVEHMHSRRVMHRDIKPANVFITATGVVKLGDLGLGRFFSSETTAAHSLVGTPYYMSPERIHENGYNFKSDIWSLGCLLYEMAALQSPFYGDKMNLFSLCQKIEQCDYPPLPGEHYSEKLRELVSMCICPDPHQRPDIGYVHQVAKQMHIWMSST
# [7] = molecular target: Serine/threonine-protein kinase Nek6 (Homo sapiens) (UniProt Q9HC98); settings: at 1 µM
# [8] = molecular target: Serine/threonine-protein kinase Nek7 (Homo sapiens) (UniProt Q8TDX7); settings: at 0.1 µM
# Serine/threonine-protein kinase Nek7 (Homo sapiens), sequence (Q8TDX7 whole entry, looked up): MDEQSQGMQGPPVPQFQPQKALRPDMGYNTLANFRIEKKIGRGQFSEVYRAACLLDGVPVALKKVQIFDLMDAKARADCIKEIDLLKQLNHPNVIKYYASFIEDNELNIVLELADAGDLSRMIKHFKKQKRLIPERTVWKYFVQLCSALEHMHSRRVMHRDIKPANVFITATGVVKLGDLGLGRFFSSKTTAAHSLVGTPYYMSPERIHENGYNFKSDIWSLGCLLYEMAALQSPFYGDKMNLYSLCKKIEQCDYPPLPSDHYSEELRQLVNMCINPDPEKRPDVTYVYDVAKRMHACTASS
# [9] = molecular target: Serine/threonine-protein kinase Nek7 (Homo sapiens) (UniProt Q8TDX7); settings: at 1 µM
# [10] = molecular target: T4, Serine/threonine-protein kinase Nek9 (Homo sapiens) (UniProt Q8TD19); settings: at 0.1 µM
# T4 sequence (whole entry): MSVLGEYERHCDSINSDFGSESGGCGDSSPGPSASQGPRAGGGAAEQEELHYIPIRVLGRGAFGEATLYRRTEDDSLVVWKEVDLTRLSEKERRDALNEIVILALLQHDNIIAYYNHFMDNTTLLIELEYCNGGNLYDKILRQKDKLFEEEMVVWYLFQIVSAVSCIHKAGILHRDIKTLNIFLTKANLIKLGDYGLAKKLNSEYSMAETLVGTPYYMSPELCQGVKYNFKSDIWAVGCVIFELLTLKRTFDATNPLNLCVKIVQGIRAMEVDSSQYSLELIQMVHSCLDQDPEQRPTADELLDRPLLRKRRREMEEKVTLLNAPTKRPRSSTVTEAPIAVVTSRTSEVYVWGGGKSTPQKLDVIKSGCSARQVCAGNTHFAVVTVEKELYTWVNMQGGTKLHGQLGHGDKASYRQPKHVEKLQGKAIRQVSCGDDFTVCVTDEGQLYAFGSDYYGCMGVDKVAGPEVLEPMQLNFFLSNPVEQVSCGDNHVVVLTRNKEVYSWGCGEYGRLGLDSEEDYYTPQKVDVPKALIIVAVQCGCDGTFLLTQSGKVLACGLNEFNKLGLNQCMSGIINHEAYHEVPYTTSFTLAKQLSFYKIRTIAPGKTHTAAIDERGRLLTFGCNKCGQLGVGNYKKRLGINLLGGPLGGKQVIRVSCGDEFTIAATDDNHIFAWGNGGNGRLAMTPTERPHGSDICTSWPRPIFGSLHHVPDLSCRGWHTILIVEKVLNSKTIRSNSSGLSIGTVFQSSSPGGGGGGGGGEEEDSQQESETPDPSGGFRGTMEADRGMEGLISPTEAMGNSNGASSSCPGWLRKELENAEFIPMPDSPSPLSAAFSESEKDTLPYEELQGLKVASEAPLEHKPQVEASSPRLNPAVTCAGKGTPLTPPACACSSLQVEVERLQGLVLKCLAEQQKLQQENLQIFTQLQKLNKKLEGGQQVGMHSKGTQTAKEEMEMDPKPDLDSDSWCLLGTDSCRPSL
# [11] = molecular target: T4, Serine/threonine-protein kinase Nek9 (Homo sapiens); settings: at 1 µM
# [12] = molecular target: Serine/threonine-protein kinase PLK1 (Homo sapiens) (UniProt P53350); settings: at 0.1 µM
# Serine/threonine-protein kinase PLK1 (Homo sapiens), sequence (P53350 whole entry): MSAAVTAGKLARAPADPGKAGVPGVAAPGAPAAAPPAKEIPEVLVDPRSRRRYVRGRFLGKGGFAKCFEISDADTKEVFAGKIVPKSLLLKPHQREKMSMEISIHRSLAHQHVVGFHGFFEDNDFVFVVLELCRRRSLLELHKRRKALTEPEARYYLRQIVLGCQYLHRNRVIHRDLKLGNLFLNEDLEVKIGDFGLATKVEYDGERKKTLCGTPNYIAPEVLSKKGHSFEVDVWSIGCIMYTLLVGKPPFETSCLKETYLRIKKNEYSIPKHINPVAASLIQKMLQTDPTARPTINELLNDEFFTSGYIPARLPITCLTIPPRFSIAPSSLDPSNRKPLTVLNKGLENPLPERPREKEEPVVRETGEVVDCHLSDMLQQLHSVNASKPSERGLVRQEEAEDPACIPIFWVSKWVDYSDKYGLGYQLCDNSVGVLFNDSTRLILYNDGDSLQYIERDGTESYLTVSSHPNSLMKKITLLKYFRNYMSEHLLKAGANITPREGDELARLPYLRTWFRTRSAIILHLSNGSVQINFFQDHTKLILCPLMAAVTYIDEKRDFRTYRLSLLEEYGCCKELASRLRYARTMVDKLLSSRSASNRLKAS
# [13] = molecular target: Serine/threonine-protein kinase PLK1 (Homo sapiens) (UniProt P53350); settings: at 1 µM
# [14] = molecular target: T5, Dual specificity protein kinase TTK (Homo sapiens) (UniProt P33981); settings: at 0.1 µM
# T5 sequence (whole entry): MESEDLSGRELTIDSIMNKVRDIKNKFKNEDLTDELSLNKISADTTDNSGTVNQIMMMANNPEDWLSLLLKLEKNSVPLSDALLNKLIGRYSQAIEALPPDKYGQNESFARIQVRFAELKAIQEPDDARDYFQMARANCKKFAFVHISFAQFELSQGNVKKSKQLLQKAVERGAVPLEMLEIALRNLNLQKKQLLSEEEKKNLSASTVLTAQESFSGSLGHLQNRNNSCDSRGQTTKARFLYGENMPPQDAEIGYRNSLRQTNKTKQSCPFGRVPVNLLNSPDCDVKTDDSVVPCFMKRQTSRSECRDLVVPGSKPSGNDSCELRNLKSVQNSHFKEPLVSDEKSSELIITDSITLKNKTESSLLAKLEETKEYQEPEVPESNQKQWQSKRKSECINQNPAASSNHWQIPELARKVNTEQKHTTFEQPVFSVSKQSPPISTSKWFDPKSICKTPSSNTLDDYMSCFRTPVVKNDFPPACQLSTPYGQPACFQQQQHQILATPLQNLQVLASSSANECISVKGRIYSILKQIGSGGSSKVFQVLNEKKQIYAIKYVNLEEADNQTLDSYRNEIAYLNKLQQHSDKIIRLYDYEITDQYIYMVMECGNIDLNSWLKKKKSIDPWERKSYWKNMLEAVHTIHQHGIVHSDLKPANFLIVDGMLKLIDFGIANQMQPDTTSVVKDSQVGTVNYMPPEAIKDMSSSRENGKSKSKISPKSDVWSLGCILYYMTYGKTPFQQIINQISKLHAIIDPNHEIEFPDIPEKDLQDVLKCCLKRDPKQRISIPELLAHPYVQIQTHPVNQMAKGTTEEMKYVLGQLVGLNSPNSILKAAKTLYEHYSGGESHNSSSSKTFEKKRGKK
# [15] = tested on: T6, Receptor-type tyrosine-protein kinase FLT3 (Homo sapiens), P36888 [D835Y]; settings: at 1 µM
# T6 sequence (whole entry): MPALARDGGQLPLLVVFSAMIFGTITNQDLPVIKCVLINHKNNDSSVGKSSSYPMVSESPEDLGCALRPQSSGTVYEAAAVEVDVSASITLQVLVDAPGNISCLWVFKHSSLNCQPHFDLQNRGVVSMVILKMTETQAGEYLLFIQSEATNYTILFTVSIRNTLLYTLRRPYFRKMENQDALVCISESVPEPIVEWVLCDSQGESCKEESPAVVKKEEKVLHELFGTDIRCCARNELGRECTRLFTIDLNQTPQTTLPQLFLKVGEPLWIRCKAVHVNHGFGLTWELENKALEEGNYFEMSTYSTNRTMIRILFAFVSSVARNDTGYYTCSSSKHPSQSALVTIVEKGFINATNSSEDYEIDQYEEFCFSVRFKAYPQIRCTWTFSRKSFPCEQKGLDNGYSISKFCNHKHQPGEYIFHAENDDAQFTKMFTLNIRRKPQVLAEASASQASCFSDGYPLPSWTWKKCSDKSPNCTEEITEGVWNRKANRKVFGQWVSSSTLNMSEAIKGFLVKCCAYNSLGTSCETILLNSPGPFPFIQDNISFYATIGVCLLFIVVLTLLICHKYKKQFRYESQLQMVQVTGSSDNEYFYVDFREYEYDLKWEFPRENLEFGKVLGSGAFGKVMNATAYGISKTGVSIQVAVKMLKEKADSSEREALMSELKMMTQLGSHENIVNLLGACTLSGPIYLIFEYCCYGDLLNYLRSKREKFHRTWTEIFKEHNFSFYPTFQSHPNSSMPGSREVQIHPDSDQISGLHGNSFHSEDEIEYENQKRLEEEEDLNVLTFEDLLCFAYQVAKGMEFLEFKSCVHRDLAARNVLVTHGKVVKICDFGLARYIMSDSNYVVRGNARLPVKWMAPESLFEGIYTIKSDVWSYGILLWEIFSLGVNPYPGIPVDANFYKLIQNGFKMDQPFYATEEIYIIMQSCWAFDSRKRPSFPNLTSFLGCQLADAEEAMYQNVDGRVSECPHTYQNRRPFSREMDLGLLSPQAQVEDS
# [16] = molecular target: Vascular endothelial growth factor receptor 3 (Homo sapiens) (UniProt P35916); settings: at 0.1 µM
# Vascular endothelial growth factor receptor 3 (Homo sapiens), sequence (P35916 whole entry): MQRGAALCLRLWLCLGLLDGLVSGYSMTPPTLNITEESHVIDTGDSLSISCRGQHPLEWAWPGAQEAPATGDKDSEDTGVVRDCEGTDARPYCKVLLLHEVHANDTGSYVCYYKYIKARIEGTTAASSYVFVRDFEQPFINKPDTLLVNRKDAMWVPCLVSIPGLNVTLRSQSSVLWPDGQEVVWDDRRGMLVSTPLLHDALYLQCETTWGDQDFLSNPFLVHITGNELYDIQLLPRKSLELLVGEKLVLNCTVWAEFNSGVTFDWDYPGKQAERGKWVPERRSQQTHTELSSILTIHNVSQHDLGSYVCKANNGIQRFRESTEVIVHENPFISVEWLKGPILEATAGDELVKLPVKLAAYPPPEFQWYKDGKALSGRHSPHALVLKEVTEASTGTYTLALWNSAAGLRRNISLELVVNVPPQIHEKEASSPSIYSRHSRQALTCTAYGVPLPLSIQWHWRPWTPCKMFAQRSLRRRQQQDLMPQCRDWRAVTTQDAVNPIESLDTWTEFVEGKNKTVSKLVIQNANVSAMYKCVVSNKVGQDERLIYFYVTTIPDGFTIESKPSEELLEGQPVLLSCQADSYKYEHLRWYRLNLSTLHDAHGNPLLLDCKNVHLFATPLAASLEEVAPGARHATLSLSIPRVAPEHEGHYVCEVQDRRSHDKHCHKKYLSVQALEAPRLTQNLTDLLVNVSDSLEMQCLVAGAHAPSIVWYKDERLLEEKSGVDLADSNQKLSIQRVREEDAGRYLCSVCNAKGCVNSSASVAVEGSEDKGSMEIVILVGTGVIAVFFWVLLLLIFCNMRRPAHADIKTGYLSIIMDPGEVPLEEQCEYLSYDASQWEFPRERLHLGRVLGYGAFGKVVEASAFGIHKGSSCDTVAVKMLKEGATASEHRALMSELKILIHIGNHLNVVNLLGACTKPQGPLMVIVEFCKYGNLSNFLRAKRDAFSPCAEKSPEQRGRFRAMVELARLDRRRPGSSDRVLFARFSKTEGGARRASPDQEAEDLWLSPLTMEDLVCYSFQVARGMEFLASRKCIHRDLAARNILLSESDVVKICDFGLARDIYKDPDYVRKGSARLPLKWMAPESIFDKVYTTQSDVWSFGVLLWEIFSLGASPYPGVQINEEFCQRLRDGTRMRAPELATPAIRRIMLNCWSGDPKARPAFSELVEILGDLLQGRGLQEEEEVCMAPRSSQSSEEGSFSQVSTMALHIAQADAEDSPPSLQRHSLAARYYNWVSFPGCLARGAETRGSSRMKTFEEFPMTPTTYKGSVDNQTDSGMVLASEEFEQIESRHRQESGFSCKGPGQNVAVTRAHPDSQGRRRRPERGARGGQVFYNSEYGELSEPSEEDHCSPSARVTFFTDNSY
# [17] = molecular target: Vascular endothelial growth factor receptor 3 (Homo sapiens) (UniProt P35916); settings: at 1 µM
# [18] = molecular target: Macrophage colony-stimulating factor 1 receptor (Homo sapiens) (UniProt P07333); settings: at 0.1 µM
# Macrophage colony-stimulating factor 1 receptor (Homo sapiens), sequence (P07333 whole entry): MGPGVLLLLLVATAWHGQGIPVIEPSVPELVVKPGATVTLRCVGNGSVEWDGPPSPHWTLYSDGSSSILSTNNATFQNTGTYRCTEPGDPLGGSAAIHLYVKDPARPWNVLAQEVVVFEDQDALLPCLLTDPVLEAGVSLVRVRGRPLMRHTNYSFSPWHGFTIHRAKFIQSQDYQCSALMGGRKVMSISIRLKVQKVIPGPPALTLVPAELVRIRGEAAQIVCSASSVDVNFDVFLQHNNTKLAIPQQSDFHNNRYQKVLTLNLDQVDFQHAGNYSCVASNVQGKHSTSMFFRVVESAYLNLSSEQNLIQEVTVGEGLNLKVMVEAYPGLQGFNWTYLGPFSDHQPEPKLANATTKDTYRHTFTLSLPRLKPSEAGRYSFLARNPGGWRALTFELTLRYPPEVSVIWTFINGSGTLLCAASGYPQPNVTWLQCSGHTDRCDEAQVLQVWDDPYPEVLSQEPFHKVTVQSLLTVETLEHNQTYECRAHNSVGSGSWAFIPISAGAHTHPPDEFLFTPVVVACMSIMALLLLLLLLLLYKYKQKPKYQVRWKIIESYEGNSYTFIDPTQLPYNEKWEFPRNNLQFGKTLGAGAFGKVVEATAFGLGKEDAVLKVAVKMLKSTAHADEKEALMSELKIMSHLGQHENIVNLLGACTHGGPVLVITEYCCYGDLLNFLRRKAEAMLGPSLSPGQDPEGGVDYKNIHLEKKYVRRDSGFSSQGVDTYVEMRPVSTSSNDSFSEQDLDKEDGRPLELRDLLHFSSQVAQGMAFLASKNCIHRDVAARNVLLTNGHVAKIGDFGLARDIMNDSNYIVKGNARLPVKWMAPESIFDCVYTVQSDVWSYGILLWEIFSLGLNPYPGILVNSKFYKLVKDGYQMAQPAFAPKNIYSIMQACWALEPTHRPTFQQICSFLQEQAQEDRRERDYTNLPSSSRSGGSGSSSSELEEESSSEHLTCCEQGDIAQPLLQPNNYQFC
# [19] = molecular target: Macrophage colony-stimulating factor 1 receptor (Homo sapiens) (UniProt P07333); settings: at 1 µM
# [20] = molecular target: Tyrosine-protein kinase Fyn (Homo sapiens) (UniProt P06241); settings: at 0.1 µM
# Tyrosine-protein kinase Fyn (Homo sapiens), sequence (P06241 2-537 limits assumed): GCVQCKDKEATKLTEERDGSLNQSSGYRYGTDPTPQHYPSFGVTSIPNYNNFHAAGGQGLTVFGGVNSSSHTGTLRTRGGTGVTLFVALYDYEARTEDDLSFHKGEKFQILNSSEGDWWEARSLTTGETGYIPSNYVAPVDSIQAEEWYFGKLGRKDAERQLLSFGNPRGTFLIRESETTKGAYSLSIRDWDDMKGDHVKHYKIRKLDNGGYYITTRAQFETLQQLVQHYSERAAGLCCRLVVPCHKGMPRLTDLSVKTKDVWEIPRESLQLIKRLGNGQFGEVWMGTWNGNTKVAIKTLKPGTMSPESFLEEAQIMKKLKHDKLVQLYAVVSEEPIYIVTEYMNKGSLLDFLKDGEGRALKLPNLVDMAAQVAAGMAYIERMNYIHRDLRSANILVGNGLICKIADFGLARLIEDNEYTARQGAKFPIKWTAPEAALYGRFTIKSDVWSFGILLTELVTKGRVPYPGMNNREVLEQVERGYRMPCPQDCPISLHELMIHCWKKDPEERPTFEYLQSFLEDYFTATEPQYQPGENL
Structure (SMILES),inhibition [1],inhibition [2],inhibition [3],inhibition [4],inhibition [5],inhibition [6],inhibition [7],inhibition [8],inhibition [9],inhibition [10],inhibition [11],inhibition [12],inhibition [13],inhibition [14],inhibition [15],inhibition [16],inhibition [17],inhibition [18],inhibition [19],inhibition [20]
CNC(=O)c1cncc(/C=C/c2ccccc2C)c1,5.71%,2.13%,4.28%,4.96%,5.88%,1.4%,3.73%,1.08%,4.03%,3.46%,3.57%,4.47%,3.11%,8.61%,2.62%,6.74%,3.1%,-0.27%,4.09%,-0.42%
CN1CCN(Cc2ccc(-c3cc4ncnc(Nc5ccc(OCc6cccc(F)c6)c(Cl)c5)c4s3)o2)CC1,4.6% and 4.24%,1.24% and 3.95%,2.68% and 4.85%,3.46% and 4.63%,2.94% and 4.7%,-1.83% and 5.78%,0.03% and 5.91%,2.08% and 6.06%,5.67% and 4.39%,-2.04% and 6.24%,5.83% and 18%,3.39% and 1.18%,2.38% and 4.14%,6.58% and 12.2%,-2.05% and 1.99%,2.97% and 4.96%,3.14% and 8.22%,3.64% and 7.74%,27.9% and 35.8%,2.24% and 2.04%
Cc1c2ccc(N(C)c3ccnc(Nc4cccc(S(N)(=O)=O)c4)n3)cc2nn1C,6.19%,3.11%,4.82%,6.4%,19.9%,0.7%,0.72%,5.3%,3.13%,9.14%,6.19%,3.29%,3.99%,8.91%,13.8%,58.8%,93.8%,78.4%,91.7%,13.8%
